GAA850 FXN act: activators of GAA850 frataxin (FXN) promoter; HEK293 lucGAA850 FXN promoter luciferase reporter, 24 h; percent of 10 µM SAHA response; activation, % at 6 µM; 360,000 compounds, 0.56% hits; AID 540364;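 active means activation above the average of all compounds screened plus 3 SD, cutoff fixed separately per campaign, cut at about 7.5% in these data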;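 further: 0% = DMSO wells and 100% = 10 µM SAHA wells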
Wnt act: activates Wnt/beta-catenin signaling in a reporter cell assay | activator, plate reader | activation, % at 9.35 µM | 300,000 compounds, 1.2% hits; in the data active means activation above about 30%, passing the limit was not always enough; inconclusive means no clear call, values can overlap the other calls;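 further: 0% = neutral control wells and 100% = positive control wells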
AHR activator: activates the human aryl hydrocarbon receptor; 320,000 compounds, 2.5% hits; AHR-responsive luciferase reporter cells, luminescence; P35869; activation, % at 5 µM; in the data active means activation above about 47%;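 further: 0% = vehicle wells and 100% = reference agonist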
MITF TRPM1 HTS: activators of MITF-driven TRPM1 promoter activity in SK-MEL-5 cells; 300,000 compounds, 0.75% hits; SK-MEL-5 TRPM1-promoter luciferase, 24 h; % of positive control, neutral wells = 0; activation, % at 12.5 µM;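 active means mean activation of at least 80% with every replicate also reaching 80%; inconclusive means mean reaches 80% but some replicate falls short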;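 further: 0% = neutral control wells and 100% = parthenolide positive control wells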
esBAF inh: blocks esBAF chromatin remodeling in mouse ES cells; Bmi1-luciferase knock-in reporter, 24 h; 100% = twice the neutral-well signal; reporter increase, % at 12.5 µM; 350,000 compounds, 2% hits; AID 602393; in the data active means activation above about 40%; inconclusive means no clear call, values can overlap the other calls;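 further: 0% = median of the plate's neutral control wells and 100% = double that signal; a rise in the Bmi1 reporter signal indicates esBAF inhibition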
Numbers without * were called inactive. Only some compounds are listed: those with a hit (about 4.2% of all), similar ones and a draw of the others.

Results for Clc1cccc(-c2sc(Nc3ccccc3)n[n+]2-c2ccccc2)c1Cl ?
GAA850 FXN act: -1.1; Wnt act: -2.2; AHR activator: 5.3; MITF TRPM1 HTS: 2.2; esBAF inh: -6.8

What do the screens show for `CC(C)(C)C(=O)Nc1ccc(C(=O)Nc2cccnc2)cc1`?
GAA850 FXN act: 2.2; Wnt act: 49.0*; AHR activator: 4.6; MITF TRPM1 HTS: 68.9; esBAF inh: 20.8

Results for CC(C)(O)CNC(=O)C(Cc1ccccc1)N1C(=O)c2ccccc2C1=O (configuration not stated) ?
GAA850 FXN act: 1.0; Wnt act: 1.2; AHR activator: 0.9; MITF TRPM1 HTS: -2.3; esBAF inh: -4.0

How did CC(C)NC(=O)N1[C@@H](C#N)[C@H](c2ccc(C#CC3CCCC3)cc2)[C@@H]1CO do in these assays?
esBAF inh: -5.6

How did Cc1ccccc1/C=C/c1nc2ccccc2c(=O)[nH]1 do in these assays?
GAA850 FXN act: 0.7; Wnt act: 38.9*; AHR activator: 70.2*; MITF TRPM1 HTS: 39.8; esBAF inh: 20.5

Results for CCOCC(=O)N1CCN(Cc2ccc3c(c2)OCO3)CC1 ?
GAA850 FXN act: -0.1; Wnt act: 31.4*; AHR activator: 0.6; MITF TRPM1 HTS: -0.2; esBAF inh: 0.2

How did C[C@@H]1CN([C@H](C)CO)C(=O)Cc2cc(NS(=O)(=O)c3ccccc3)ccc2O[C@H]1CN(C)S(=O)(=O)c1cn(C)cn1 do in these assays?
esBAF inh: 0.1

Results for Cc1cc(C=C2C(=O)c3ccccc3C2=O)c(C)n1C ?
GAA850 FXN act: 4.5; Wnt act: 62.9*; AHR activator: 18.3; MITF TRPM1 HTS: 7.8; esBAF inh: -8.0

What do the screens show for `CC1CCN(C(=O)Nc2ccc3nsnc3c2)CC1`?
GAA850 FXN act: 5.9; AHR activator: 12.8; MITF TRPM1 HTS: 100.1*; esBAF inh: inconclusive

What do the screens show for `CCOc1ccc2nc(NCCNC(=O)C(C)C)c(C)cc2c1`?
GAA850 FXN act: 2.5; AHR activator: 47.7*; MITF TRPM1 HTS: 0.0

How did CC(=O)c1cccc(NC(=O)c2ccc3c(c2)CCCC3)c1 do in these assays?
GAA850 FXN act: 2.7; Wnt act: 23.7; AHR activator: 4.3; MITF TRPM1 HTS: 113.0*; esBAF inh: 14.8

How did c1ccc(OCc2nc3ccccc3[nH]2)cc1 do in these assays?
GAA850 FXN act: 4.5; Wnt act: 62.0*; AHR activator: -2.4; esBAF inh: 50.7*

Results for O=C(c1ccc(Cl)cc1)c1oc2ccccc2c1CS(=O)c1ccccc1 (configuration not stated) ?
GAA850 FXN act: 1.4; AHR activator: 7.7; MITF TRPM1 HTS: -10.6; esBAF inh: -4.9

Results for CSc1nsc(SCC(=O)Nc2ccc(Br)cn2)n1 ?
GAA850 FXN act: 4.5; Wnt act: 1.2; AHR activator: 47.8*; esBAF inh: 16.0

Results for CCN(CC)CCn1c2ccccc2c2n[nH]c(=S)nc21 ?
GAA850 FXN act: -0.7; Wnt act: 0.0; AHR activator: 8.6; esBAF inh: -3.3

What do the screens show for `O=C(Nc1ccccc1F)N1C[C@H]2[C@@H](c3ccccc31)[C@H](CO)N2C(=O)Cc1cccnc1`?
esBAF inh: 22.6

How did Cc1cccnc1NC(=O)COc1ccc2c(c1)CCC2 do in these assays?
GAA850 FXN act: 1.9; Wnt act: 16.8; AHR activator: -1.5; MITF TRPM1 HTS: 100.3*; esBAF inh: 57.4*

Results for COc1ccc2c(c1)CC/C(=C\c1ccc(OC)c(Cn3cccn3)c1)C2=O ?
GAA850 FXN act: -0.7; AHR activator: 1.5; esBAF inh: 86.8*

What do the screens show for `C=CCc1cc(C)ccc1OCCn1ccnc1`?
GAA850 FXN act: 0.1; Wnt act: -1.6; AHR activator: 23.2; MITF TRPM1 HTS: -6.0; esBAF inh: -7.3

How did CCc1cc2ccc(C)cc2nc1SCC(=O)N1CCN(C(=O)c2ccco2)CC1 do in these assays?
GAA850 FXN act: 0.8; AHR activator: 51.9*; MITF TRPM1 HTS: -2.4

How did C[C@H](CO)N1C[C@H](C)[C@@H](CN(C)Cc2ccc(Oc3ccccc3)cc2)Oc2ccc(NC(=O)c3ccncc3)cc2C1=O do in these assays?
esBAF inh: -3.5

Results for COc1ccc(-c2nnc(N(C)C(=O)c3cccnc3)s2)cc1 ?
GAA850 FXN act: 3.5; Wnt act: 41.0*; AHR activator: 1.7; MITF TRPM1 HTS: 35.8; esBAF inh: 36.5

Results for Cc1ccc(Nc2nc3ccccc3s2)cc1 ?
GAA850 FXN act: 4.7; Wnt act: 19.7; AHR activator: 24.8; MITF TRPM1 HTS: 27.9

What do the screens show for `Cc1cc(OCCn2cnc3ccccc3c2=O)ccc1[N+](=O)[O-]`?
GAA850 FXN act: 1.3; Wnt act: -0.6; AHR activator: -6.3; MITF TRPM1 HTS: 4.4

What do the screens show for `CCC(=O)N1[C@H](CO)[C@H]2c3ccccc3N(S(=O)(=O)c3ccccc3C)C[C@H]21`?
esBAF inh: -0.9

What do the screens show for `CCc1nc2oc3cc(OC)ccc3c(=O)c2c(=O)n1-c1ccccc1`?
GAA850 FXN act: -0.2; Wnt act: 13.1; AHR activator: 27.6; MITF TRPM1 HTS: 43.2; esBAF inh: 44.5*

How did CCc1cc(C(=O)COc2ccc(F)cc2)c(O)cc1O do in these assays?
GAA850 FXN act: 2.3; Wnt act: 42.5*; AHR activator: 6.2; MITF TRPM1 HTS: 44.0

How did CO[C@@H]1CN(C)C(=O)c2ccc(NS(C)(=O)=O)cc2OC[C@@H](C)N(C(=O)C2CCCC2)C[C@H]1C do in these assays?
esBAF inh: 10.9

What do the screens show for `Clc1ccc(OCCn2ccnc2)c2ccccc12`?
GAA850 FXN act: 0.7; AHR activator: 73.7*; MITF TRPM1 HTS: 1.3; esBAF inh: 4.5

What do the screens show for `CC(C)C(=O)Nc1ccc2c(c1)C(=O)N(C)[C@H]1CC[C@H](CC(=O)Nc3ccccc3)O[C@H]1CO2`?
esBAF inh: 0.6

What do the screens show for `Clc1ccc(OCc2nc3ccccc3[nH]2)cc1`?
GAA850 FXN act: 6.0; Wnt act: 10.9; AHR activator: -3.3; MITF TRPM1 HTS: 88.0*; esBAF inh: 85.2*

What do the screens show for `O=C(Cc1cccnc1)N[C@@H]1CC[C@@H](CCn2cc(Cc3ccccc3)nn2)O[C@@H]1CO`?
esBAF inh: -2.7

Results for O=C(C[C@H]1CC[C@@H]2[C@H](COC[C@H](O)CN2C(=O)c2cnccn2)O1)NCc1ccccc1 ?
esBAF inh: -0.7

Results for Cc1ccc(-n2[nH]c3c4c(ccc3c2=O)C(=O)c2ccccc2C4=O)cc1 ?
GAA850 FXN act: 0.4; Wnt act: -3.1; AHR activator: 0.5; MITF TRPM1 HTS: -1.2

How did Cc1ccccc1SCC(=O)OCC(=O)Nc1sccc1C(N)=O do in these assays?
GAA850 FXN act: 1.9; Wnt act: -0.3; AHR activator: 3.0; MITF TRPM1 HTS: 5.0

Compound activity deposited in PubChem BioAssay by several laboratories.
